Inconclusive results are not listed. Calls of active or inactive are those of the source. The calls were made as follows, unless noted: active = hit-call score of the fitted dose curve at least 0.9, where 1 is the maximum; inactive = score below 0.9.
How the values were obtained:
[1] = target: CCAAT/enhancer-binding protein beta (Homo sapiens) (UniProt P17676); experiment: ATG_C_EBP_CIS: Attagene CIS-FACTORIAL HepG2 Assay for human CCAAT/Enhancer Binding Protein (C/EBP) beta (AID 2282927); conditions: HepG2 Attagene cis-factorial transcription factor reporter; actives raise or lower the signal
CCAAT/enhancer-binding protein beta (Homo sapiens), sequence (P17676 whole entry, looked up): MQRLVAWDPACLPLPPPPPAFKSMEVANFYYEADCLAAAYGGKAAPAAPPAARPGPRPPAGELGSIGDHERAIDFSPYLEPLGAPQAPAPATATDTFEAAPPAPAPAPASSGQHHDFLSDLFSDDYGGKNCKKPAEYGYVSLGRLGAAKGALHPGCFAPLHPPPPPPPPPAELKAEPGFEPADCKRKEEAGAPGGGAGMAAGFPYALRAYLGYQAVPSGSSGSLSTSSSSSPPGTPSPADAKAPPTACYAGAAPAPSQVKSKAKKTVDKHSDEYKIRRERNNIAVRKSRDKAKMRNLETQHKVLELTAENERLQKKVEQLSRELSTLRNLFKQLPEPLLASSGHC
Method in brief: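 RT-PCR/capillary electrophoresis fluorescence of reporter mRNA, 24 h post-dose, in HepG2 cells carrying transfected cis-promoter reporter units. Bidirectional curve fitting against DMSO baseline captures gain or loss of signal.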

[2] = ATG_CMV_CIS: Attagene CIS-FACTORIAL HepG2 Assay for human CMV (Internal Marker) (AID 2282928); conditions: HepG2 CMV promoter reporter, transcription factor profiling; actives raise or lower the signal;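 also: endpoint acts as a background internal control marker rather than a target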
Method in brief: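 Cell system: HepG2, transiently transfected multiple reporter units under cis promoters. Exposure: 24 h. Detection: RT-PCR, FAM labeling, HpaI digestion, capillary electrophoresis. Analysis: bidirectional, DMSO baseline.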

[3] = target: Aryl hydrocarbon receptor (Homo sapiens) (UniProt P35869); experiment: ATG_Ahr_CIS: Attagene CIS-FACTORIAL HepG2 Assay for human Aryl Hydrocarbon Receptor (Ahr) (AID 2282930); conditions: HepG2 AhR cis-factorial reporter transcription; actives raise or lower the signal
Aryl hydrocarbon receptor (Homo sapiens), sequence (P35869 whole entry, looked up): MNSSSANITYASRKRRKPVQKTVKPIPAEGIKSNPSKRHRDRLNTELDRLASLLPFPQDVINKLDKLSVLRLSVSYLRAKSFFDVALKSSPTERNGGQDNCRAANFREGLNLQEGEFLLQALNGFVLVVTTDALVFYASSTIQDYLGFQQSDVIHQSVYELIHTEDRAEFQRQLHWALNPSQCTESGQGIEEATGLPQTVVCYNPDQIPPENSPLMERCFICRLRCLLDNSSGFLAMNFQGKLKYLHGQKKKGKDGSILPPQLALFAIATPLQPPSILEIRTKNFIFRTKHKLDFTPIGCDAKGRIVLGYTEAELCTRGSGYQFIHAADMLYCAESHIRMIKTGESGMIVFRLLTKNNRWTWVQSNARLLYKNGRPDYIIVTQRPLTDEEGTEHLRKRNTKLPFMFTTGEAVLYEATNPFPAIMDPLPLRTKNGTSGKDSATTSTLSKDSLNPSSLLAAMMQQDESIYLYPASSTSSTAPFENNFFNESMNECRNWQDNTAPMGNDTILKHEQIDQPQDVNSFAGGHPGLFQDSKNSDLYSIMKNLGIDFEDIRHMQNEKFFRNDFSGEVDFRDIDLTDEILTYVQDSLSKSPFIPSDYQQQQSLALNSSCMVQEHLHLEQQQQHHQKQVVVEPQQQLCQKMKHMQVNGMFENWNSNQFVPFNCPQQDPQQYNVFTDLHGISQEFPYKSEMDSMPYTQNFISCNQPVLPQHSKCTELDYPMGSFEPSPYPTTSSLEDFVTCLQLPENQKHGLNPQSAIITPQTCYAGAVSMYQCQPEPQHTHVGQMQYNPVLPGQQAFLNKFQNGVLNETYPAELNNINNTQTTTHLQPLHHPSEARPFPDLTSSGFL
Method in brief: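 HepG2 cells transiently transfected with cis-element-driven multiplexed reporter transcription units; endogenous transcription factor activity measured as reporter mRNA 24 h after dosing. RT-PCR, 6-FAM labelling, HpaI digestion, capillary electrophoresis; bidirectional fitting versus DMSO baseline.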

[4] = target: Hypoxia-inducible factor 1-alpha (Homo sapiens) (UniProt Q16665); experiment: ATG_HIF1a_CIS: Attagene CIS-FACTORIAL HepG2 Assay for human Hypoxia Inducible Factor 1 (HIF1A) (AID 2282951); conditions: HepG2 Attagene cis-factorial HIF1a reporter transcription; actives raise or lower the signal
Hypoxia-inducible factor 1-alpha (Homo sapiens), sequence (Q16665 whole entry, looked up): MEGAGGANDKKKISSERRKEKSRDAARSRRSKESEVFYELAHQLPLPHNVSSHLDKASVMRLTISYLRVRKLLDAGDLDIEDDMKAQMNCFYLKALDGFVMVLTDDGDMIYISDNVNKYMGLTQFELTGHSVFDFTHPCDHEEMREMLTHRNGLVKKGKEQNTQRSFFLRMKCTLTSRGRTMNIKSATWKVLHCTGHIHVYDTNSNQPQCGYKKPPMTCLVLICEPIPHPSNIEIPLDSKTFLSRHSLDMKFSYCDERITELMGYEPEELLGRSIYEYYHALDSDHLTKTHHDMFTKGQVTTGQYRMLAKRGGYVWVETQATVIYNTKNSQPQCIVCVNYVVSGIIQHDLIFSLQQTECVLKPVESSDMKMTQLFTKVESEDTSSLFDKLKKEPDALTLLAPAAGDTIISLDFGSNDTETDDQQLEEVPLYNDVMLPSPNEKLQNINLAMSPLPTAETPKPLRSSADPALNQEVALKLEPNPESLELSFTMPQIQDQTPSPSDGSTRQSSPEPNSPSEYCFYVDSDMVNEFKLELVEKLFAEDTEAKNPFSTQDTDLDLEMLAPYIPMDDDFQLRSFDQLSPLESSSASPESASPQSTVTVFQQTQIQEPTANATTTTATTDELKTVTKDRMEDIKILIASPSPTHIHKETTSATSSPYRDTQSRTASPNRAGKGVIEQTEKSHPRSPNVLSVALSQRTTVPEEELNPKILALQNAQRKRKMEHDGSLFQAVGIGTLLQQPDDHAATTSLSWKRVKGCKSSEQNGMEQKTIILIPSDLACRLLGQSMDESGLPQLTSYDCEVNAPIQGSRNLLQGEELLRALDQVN
Method in brief: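 Activity is fitted in both directions relative to DMSO. Reporter transcripts are read by RT-PCR, fluorescent primer extension and capillary electrophoresis after 24 h chemical treatment. The cells are HepG2 carrying transiently transfected cis-element-driven reporter units responding to endogenous factors.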

[5] = target: Hepatocyte nuclear factor 6 (Homo sapiens) (UniProt Q9UBC0); experiment: ATG_HNF6_CIS: Attagene CIS-FACTORIAL HepG2 Assay for human Hepatocyte Nuclear Factor 6 (HNF6) (AID 2282952); conditions: HepG2 Attagene cis-factorial HNF6 reporter transcription; actives raise or lower the signal
Hepatocyte nuclear factor 6 (Homo sapiens), sequence (Q9UBC0 whole entry, looked up, the tested form may be a part): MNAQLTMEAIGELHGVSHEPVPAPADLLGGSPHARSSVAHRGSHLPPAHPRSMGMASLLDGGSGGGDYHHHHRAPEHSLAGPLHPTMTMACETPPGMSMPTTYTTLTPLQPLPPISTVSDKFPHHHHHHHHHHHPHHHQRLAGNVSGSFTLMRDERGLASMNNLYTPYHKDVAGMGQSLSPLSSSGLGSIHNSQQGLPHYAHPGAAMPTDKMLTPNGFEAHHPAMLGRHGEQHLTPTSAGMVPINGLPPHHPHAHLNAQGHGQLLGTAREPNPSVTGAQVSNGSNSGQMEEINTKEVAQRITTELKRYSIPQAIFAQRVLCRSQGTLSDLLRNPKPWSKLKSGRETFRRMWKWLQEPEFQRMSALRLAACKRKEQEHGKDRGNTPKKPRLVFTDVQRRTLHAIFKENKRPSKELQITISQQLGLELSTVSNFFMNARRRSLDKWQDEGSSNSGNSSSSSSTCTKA
Method in brief: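 HepG2 cells transiently transfected with cis-element-driven multiplexed reporter units measuring endogenous transcription factor activity. After 24 h exposure, reporter mRNA quantified by RT-PCR, FAM-labelled fragments and capillary electrophoresis; bidirectional fitting versus DMSO.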

[6] = target: Heat shock factor protein 1 (Homo sapiens) (UniProt Q00613); experiment: ATG_HSE_CIS: Attagene CIS-FACTORIAL HepG2 Assay for human Heat Shock Transcription Factor 1 (HSE) (AID 2282953); conditions: HepG2 HSE cis-reporter, Attagene RNA transcription; actives raise or lower the signal
Heat shock factor protein 1 (Homo sapiens), sequence (Q00613 whole entry, looked up, the tested form may be a part): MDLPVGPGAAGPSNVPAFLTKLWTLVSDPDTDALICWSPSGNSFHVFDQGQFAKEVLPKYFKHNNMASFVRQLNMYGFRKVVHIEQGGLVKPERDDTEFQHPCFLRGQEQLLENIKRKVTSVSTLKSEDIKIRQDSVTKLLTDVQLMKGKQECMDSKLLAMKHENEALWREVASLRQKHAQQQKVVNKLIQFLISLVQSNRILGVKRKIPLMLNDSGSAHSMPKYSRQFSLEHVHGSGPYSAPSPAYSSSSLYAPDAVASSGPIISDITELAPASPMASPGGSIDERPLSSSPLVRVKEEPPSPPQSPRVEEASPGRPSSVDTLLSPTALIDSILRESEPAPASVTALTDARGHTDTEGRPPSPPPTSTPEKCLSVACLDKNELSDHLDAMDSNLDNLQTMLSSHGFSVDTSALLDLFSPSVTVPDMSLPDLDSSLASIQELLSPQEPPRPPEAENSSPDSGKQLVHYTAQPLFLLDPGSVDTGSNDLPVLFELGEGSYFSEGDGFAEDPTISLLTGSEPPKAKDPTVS
Method in brief: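 Read-out: fluorescence of reporter-specific RT-PCR fragments separated by capillary electrophoresis. HepG2 carrying transfected cis-element reporter units; 24 h dosing; activity fitted in both directions relative to DMSO baseline.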

[7] = ATG_RORE_CIS: Attagene CIS-FACTORIAL HepG2 Assay for human RAR-related Orphan Receptor Element (RORE) (AID 2282959); conditions: HepG2 Attagene cis-factorial RORE reporter, mRNA; actives raise or lower the signal
Method in brief: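 RORE reporter transcripts reflecting endogenous factor activity were read after 24 h compound exposure of transfected HepG2 cells, using reverse transcription, PCR, fluorescent labelling and capillary electrophoresis sizing. Gain or loss fitted against DMSO.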

[8] = ATG_TA_CIS: Attagene CIS-FACTORIAL HepG2 Assay for human TA Basal Promoter (AID 2282964); conditions: HepG2 Attagene CIS-factorial TA basal promoter reporter; actives raise or lower the signal
Method in brief: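 Transfected HepG2, 24 h compound exposure; RNA → RT-PCR → FAM primer extension → HpaI cut → CE fluorescence. Gain/loss-of-signal fitted against DMSO negative control. Background-control readout.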

[9] = ATG_TCF_b_cat_CIS: Attagene CIS-FACTORIAL HepG2 Assay for human T-Cell-Factor with beta-catenin (TCF/b-cat) (AID 2282965); conditions: HepG2 TCF/beta-catenin cis-reporter transcription, actives raise or lower the signal
Method in brief: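 HepG2 cells transiently transfected with multiple cis-promoter-regulated reporter transcription units, so endogenous transcription factor activity is measured. Reporter mRNA read 24 hours after dosing by RT-PCR, fluorescent labelling and capillary electrophoresis; bidirectional fitting against DMSO.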

[10] = ATG_TAL_CIS: Attagene CIS-FACTORIAL HepG2 Assay for human TAL Basal Promoter (AID 2282966); conditions: HepG2 Attagene cis-factorial TAL promoter reporter; actives raise or lower the signal;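 also: background control endpoint measuring basal TAL promoter reporter mRNA not a specific factor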
Method in brief: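 HepG2 cells transiently transfected with multiplexed cis-promoter reporter units, dosed 24 h. Reporter mRNA quantified by RT-PCR, 6-FAM labelling, HpaI digestion and capillary electrophoresis; TAL basal promoter serves as background control, fitted bidirectionally versus DMSO.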

[11] = ATG_TGFb_CIS: Attagene CIS-FACTORIAL HepG2 Assay for human Transforming Growth Factor (TGF) (AID 2282967); conditions: HepG2 Attagene CIS TGFb reporter, mRNA transcription; actives raise or lower the signal
Method in brief: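 Readout: fluorescently labeled reporter cDNA fragments resolved by capillary electrophoresis after RT-PCR. Transfected HepG2 cells dosed for 24 h; endogenous TF activity at TGFB1-linked cis element; gain or loss fitted relative to DMSO.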

[12] = ATG_M_32_TRANS: Attagene TRANS-FACTORIAL HepG2 Assay for M32 Transcription Factor (Internal Marker) (AID 2282984; active = hit-call score of the fitted dose curve at least 0.9, where 1 is the maximum;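 also: transcript level of a background control reporter unit measured by RT-PCR and capillary electrophoresis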); conditions: HepG2 Attagene TRANS M32 internal marker reporter
Method in brief: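 HepG2 cells transiently transfected with multiple GAL4-UAS reporter transcription units, dosed for 24 hours; reporter mRNA quantified by RT-PCR, 6-FAM primer extension, HpaI digestion and capillary electrophoresis. Gain-of-signal fitted versus DMSO baseline; internal background-control marker.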

[13] = target: Transcriptional activator Myb (Homo sapiens) (UniProt P10242); experiment: ATG_Myb_CIS: Attagene CIS-FACTORIAL HepG2 Assay for human Myeloblastosis (Myb) Proto-Oncogene Transcription Factor (AID 2282986); conditions: HepG2 Attagene CIS-FACTORIAL Myb reporter transcription; actives raise or lower the signal
Transcriptional activator Myb (Homo sapiens), sequence (P10242 whole entry, looked up): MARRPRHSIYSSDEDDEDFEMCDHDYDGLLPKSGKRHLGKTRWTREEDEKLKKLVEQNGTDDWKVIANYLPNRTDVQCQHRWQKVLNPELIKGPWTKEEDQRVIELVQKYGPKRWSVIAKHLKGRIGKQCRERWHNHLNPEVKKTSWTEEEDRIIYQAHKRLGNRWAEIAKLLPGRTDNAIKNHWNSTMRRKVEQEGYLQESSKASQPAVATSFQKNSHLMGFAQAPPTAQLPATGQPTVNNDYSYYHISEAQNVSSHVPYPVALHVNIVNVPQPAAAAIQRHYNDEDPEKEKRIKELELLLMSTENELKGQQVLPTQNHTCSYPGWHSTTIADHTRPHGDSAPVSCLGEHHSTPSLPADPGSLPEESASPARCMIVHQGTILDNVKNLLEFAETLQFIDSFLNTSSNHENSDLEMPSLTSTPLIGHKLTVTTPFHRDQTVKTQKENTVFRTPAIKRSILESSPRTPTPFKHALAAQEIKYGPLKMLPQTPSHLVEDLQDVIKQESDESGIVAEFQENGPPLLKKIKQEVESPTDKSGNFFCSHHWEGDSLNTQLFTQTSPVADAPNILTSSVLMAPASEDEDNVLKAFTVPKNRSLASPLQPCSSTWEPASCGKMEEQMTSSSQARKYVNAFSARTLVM
Method in brief: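 Reporter mRNA is quantified by RT-PCR and capillary electrophoresis 24 h after dosing HepG2 cells transfected with cis-regulated reporter units, which track endogenous transcription factor activity. Gain and loss of signal are fitted versus DMSO baseline.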

[14] = target: Myc proto-oncogene protein (Homo sapiens) (UniProt P01106); experiment: ATG_Myc_CIS: Attagene CIS-FACTORIAL HepG2 Assay for human Myelocytomatosis (Myc) Proto-Oncogene Transcription Factor (AID 2282990); conditions: HepG2, Attagene cis-reporter transcription factor activity; actives raise or lower the signal
Myc proto-oncogene protein (Homo sapiens), sequence (P01106 whole entry, looked up): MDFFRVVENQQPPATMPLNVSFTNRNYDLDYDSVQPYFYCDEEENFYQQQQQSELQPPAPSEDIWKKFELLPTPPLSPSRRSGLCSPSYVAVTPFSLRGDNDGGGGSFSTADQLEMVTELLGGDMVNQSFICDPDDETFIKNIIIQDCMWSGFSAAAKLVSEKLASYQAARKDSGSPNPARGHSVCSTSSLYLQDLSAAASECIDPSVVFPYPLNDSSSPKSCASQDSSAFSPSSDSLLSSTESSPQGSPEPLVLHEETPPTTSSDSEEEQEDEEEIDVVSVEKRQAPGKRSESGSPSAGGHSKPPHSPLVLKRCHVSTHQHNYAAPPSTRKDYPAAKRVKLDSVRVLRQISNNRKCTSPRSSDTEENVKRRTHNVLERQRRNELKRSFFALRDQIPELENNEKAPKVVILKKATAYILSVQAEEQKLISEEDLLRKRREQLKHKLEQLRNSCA
Method in brief: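 HepG2 cells transiently transfected with multiple cis-promoter-driven reporter transcription units, so endogenous TF activity is read. After 24 h compound exposure, reporter mRNA was quantified by RT-PCR, 6-FAM labelling, HpaI digestion and capillary electrophoresis; bidirectional fit versus DMSO.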

[15] = ATG_NF_kB_CIS: Attagene CIS-FACTORIAL HepG2 Assay for human Nuclear Factor Kappa B (NF-kB) (AID 2282991); conditions: HepG2 Attagene cis-factorial NF-kB reporter mRNA; actives raise or lower the signal
Method in brief: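 Readout is reporter transcript level, gain or loss versus DMSO, measured 24 h post-dose via RT-PCR, fluorescent labelling and capillary electrophoresis. Human HepG2 liver cells carried transiently transfected CIS reporter constructs reflecting endogenous factors.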

[16] = ATG_NRF2_ARE_CIS: Attagene CIS-FACTORIAL HepG2 Assay for human Nuclear Factor Erythroid 2 Related Factor 2 (NFR2) response to Antioxidant Response Elements (ARE) (AID 2282992); conditions: HepG2 Attagene ARE/NRF2 reporter, transcription factor activity; actives raise or lower the signal;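 as to AC50: reporter mRNA level measured by RT-PCR and capillary electrophoresis fluorescence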
Method in brief: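 Cis-factorial assay: transfected HepG2 reporter library, 24 h dosing, mRNA readout via RT-PCR/CE; DMSO-referenced bidirectional analysis.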

[17] = ATG_Oct_MLP_CIS: Attagene CIS-FACTORIAL HepG2 Assay for human Octamer-Binding Transcription Factor (Oct) (AID 2282993); conditions: HepG2 Attagene cis-factorial Oct reporter, mRNA; actives raise or lower the signal
Method in brief: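 Read-out: reporter mRNA via RT-PCR plus capillary electrophoresis of 6-FAM-labelled fragments. Transiently transfected HepG2, 24 h exposure, endogenous TF activity on cis elements. Gain or loss of signal fitted relative to DMSO.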

[18] = ATG_XTT_Cytotoxicity: Cytotoxicity Assessment in the Attagene TRANS-FACTORIAL HepG2 Assay (AID 2283584; active = hit-call score of the fitted dose curve at least 0.9, where 1 is the maximum)
Method in brief: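 HepG2 cells transiently transfected with GAL4-UAS multiple reporter units, dosed 24 h; cytotoxicity read by XTT as loss of signal versus DMSO baseline.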

[19] = target: Cellular tumor antigen p53 (Homo sapiens) (UniProt P04637); experiment: ATG_p53_CIS: Attagene CIS-FACTORIAL HepG2 Assay for human p53 Transcription Factor (AID 2282994); conditions: HepG2 p53 cis-element reporter, Attagene mRNA; actives raise or lower the signal
Cellular tumor antigen p53 (Homo sapiens), sequence (P04637 whole entry, looked up): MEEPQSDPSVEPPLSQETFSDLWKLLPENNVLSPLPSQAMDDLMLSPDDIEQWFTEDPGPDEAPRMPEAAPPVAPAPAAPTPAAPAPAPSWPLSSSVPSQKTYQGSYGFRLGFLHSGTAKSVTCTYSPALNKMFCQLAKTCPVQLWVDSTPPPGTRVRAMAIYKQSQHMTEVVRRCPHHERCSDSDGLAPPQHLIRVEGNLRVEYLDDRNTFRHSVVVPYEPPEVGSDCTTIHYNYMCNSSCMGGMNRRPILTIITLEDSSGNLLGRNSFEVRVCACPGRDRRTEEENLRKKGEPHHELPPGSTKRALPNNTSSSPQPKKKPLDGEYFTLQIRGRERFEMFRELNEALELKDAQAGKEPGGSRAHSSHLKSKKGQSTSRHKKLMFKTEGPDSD
Method in brief: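 Using HepG2 hepatoma cells carrying cis-acting multiplexed reporters, mRNA induction is detected after a 24 h exposure. Gain- and loss-of-signal responses are fitted relative to DMSO-treated cells.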

[20] = ATG_VDRE_CIS: Attagene CIS-FACTORIAL HepG2 Assay for human Vitamin D Receptor Element (VDRE) (AID 2282968); conditions: HepG2 VDRE cis-reporter transcription, actives raise or lower the signal
Method in brief: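 HepG2 cells transiently transfected with cis-element reporter units, dosed 24 h; reporter mRNA measured by RT-PCR, 6-FAM labeling, HpaI digestion and capillary electrophoresis. Activity fitted bidirectionally against DMSO baseline.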

Measured: AC50

Cc1cc(C)c(C2=C(OC(=O)CC(C)(C)C)C3(CCCC3)OC2=O)c(C)c1
active: [6] 170 µM | [14] 189 µM | [16] 160 µM | [17] 128 µM
not listed: [19] | [20]
inactive: all other assays above

[Cl][Sb]([Cl])[Cl]
active: [6] 169 µM | [9] 186 µM | [14] 175 µM | [16] 1.72 µM | [19] 180 µM
not listed: [12] | [15] | [20]
inactive: all other assays above

O=[N+]([O-])O
not listed: [7] | [12] | [15] | [19] | [20]
inactive: all other assays above

CCC1CCC(=O)O1 (centres undefined)
not listed: [3] | [15] | [19]
inactive: all other assays above

CC1CCC(=O)O1 (centres undefined)
not listed: [3] | [10] | [12]
inactive: all other assays above

CCOC(=O)C1OC1(C)c1ccccc1 (centres undefined)
not listed: [15] | [20]
inactive: all other assays above

O=P(O)(Oc1ccccc1)Oc1ccccc1
inactive: all assays above

C[C@]12CC[C@H](O)C[C@H]1CC[C@@H]1[C@@H]2C[C@@H](O)[C@]2(C)[C@@H](C3=CC(=O)OC3)CC[C@]12O
active: [1] 2.8 µM | [2] 0.72 µM | [5] 5.31 µM | [6] 2.96 µM | [20] 2.08 µM | [13] 5.88 µM | [17] 2.08 µM
not listed: [4] | [10]
inactive: all other assays above

C[N+](=O)[O-]
not listed: [5] | [18]
inactive: all other assays above

O=S(=O)(c1ccccc1)c1ccccc1
active: [20] 31.4 µM
not listed: [15] | [18]
inactive: all other assays above

C=CC(=O)OCCCCOC(=O)C=C
active: [1] 168 µM | [2] 74 µM | [4] 63.6 µM | [9] 60.4 µM | [20] 33.5 µM | [15] 35.3 µM | [16] 24.6 µM | [17] 37.7 µM | [19] 163 µM
inactive: [3] | [6] | [8] | [10] | [11] | [12] | [13] | [14] | [18]

CC(C)CCCCCCCOP(=O)(Oc1ccccc1)Oc1ccccc1
active: [2] 55.6 µM | [20] 1.66 µM | [16] 19.5 µM
inactive: all other assays above

CCC(Br)(CC)C(=O)NC(N)=O
not listed: [12]
inactive: all other assays above

Cl/C=C\CCl
not listed: [3] | [18]
inactive: all other assays above

O=C(O)C(Br)Br
active: [16] 1.86 µM
not listed: [3] | [12]
inactive: all other assays above
